Screening data deposited in PubChem by several laboratories.
Compounds with a hit are over-represented: about 1.1% of the library has one in this group of screens.
DSG3 Ab inh – blocks pemphigus antibody binding to human desmoglein-3 | P32926 | DSG3-coupled beads, scFv-anti-DSG3-GFP binding, flow cytometry; stronger effect = lower value | binding (percent of control), % at 10 µM | actives 0.48% (n = 310,000);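 active means binding more than 3 SD below its plate's average and above zero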;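 further: hits lower antibody fragment binding to DSG3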
AI-2 QS modul – modulates the Vibrio harveyi AI-2 quorum sensing system; Vibrio harveyi JMH597 AI-2 luminescence/OD600 ratio, 9 h; stronger effect = lower value; strain lacks LuxN and CqsS sensors; 0 = neutral-control median; activity change, % at 7.5 µM; actives 0.4% (n = 300,000); in the data active means activity change below about -75%, passing the limit was not always enough;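 further: luminescence divided by OD600 gain over 9 h not by final OD600 alone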
VLA-4 inh – inhibition in a human VLA-4 binding assay; P13612; VLA-4 expressing cells, ligand binding flow cytometry; inhibition, % (about 7 µM as worked out from the volumes in the protocol); actives 0.2% (n = 330,000); AID 2557; in the data active means inhibition above about 50%
NTR1 ag – agonists of human neurotensin receptor NTR1 | AID 493036 | actives 0.17% (n = 330,000) | NTR1-U2OS beta-arrestin-GFP spot imaging, agonist mode | activation, % at 20 µM;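 active means activation at or above 40% of the spot to cytoplasm intensity ratio, with at least 20 cells analyzed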;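 further: 0% = DMSO without peptide and 100% = 100 nM NTR1 peptide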
Target sequence (P30989 whole entry, looked up): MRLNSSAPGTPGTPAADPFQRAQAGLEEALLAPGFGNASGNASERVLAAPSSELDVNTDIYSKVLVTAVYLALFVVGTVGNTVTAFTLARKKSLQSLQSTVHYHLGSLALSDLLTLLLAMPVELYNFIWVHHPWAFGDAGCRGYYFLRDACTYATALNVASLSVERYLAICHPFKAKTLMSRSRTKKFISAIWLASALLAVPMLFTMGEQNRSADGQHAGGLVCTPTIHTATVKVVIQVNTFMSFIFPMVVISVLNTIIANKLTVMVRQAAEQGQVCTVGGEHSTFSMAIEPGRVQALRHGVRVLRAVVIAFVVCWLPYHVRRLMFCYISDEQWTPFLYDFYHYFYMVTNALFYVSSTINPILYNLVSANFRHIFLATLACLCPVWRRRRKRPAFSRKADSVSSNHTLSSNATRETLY
Active calls of the source: *; ? = inconclusive; . = not tested or not shown; ! = not confirmed by another sample.

SMILES	DSG3 Ab inh	AI-2 QS modul	VLA-4 inh	NTR1 ag
O=C(NC(=S)NCc1ccccc1)c1cccs1	108.7	10.1	9.9	2.4
CCOC(=O)N/N=C\c1ccc([N+](=O)[O-])o1	102.2	-88.7*	1.8	-0.6
O=C(/C=C/c1ccco1)NCc1ccco1	79.8*	-5.9	5.1	-1.4
COc1ccc(S(=O)(=O)Nc2ccc3c(c2)C(=O)N([C@H](C)CO)C[C@H](C)[C@@H](CN(C)C(=O)NC(C)C)O3)cc1	100.9	.	1.0	1.0
CC(=O)c1c(C)[nH]c(C(=O)NCc2ccc(Cl)cc2)c1C	86.8*	.	.	.
Cc1occc1C(=O)N=Nc1c(O)n(C)c2ccccc12	83.7*	-9.3	4.8	1.5
Cc1ccc2[nH]c3c(N4CCCCCC4)ncnc3c2c1	.	3.8	.	.
CCn1c(C)nc2cc(C(=O)NNC(=S)Nc3ccc(C)cc3)ccc21	98.2	19.9	-9.6	2.4
O=C(CSc1ncnc2c1cnn2-c1ccccc1)NC1CCS(=O)(=O)C1 (stereo unspecified)	.	.	24.0	-0.5
CCOC(=O)Cc1csc(NC(=O)c2ccc(OC)c(OC)c2)n1	100.8	17.2	0.0	1.2
C/C(=N\NC(=O)Cc1ccccc1)c1cccs1	77.6*	24.8	7.4	0.1
CCN(C[C@H]1N[C@@](Cc2ccccc2)(C(=O)OC)[C@H]2C(=O)N(Cc3ccccc3)C(=O)[C@@H]12)C(=O)Nc1ccc(C(F)(F)F)cc1	100.5	.	-5.7	8.6
Cc1ccc(NC(=O)CSc2ccc(C(N)=O)cc2[N+](=O)[O-])cc1C	69.2*	12.3	-1.8	0.4
Cc1c(Cl)cccc1NC(=O)CCN1CCC(C(N)=O)CC1	118.5	5.3	36.3	0.9
Cc1ccc(NC(=O)COC(=O)C(NS(=O)(=O)c2ccc(Cl)cc2)C(C)O)c(Br)c1 (stereo unspecified)	53.4*	28.0	13.0	0.5
O=C(Nc1ccc(F)cc1)Nc1ccc([N+](=O)[O-])cn1	54.3*	33.1	26.3	1.9
CC(C)=C1SC(N2CCN(c3cccc(C(F)(F)F)c3)CC2)=NC1=O	41.7*	24.0	-0.5	3.0
Cc1ccc(C(C(=O)NC2CCCCC2)N(CCCN2CCOCC2)C(=O)c2snc(C(N)=O)c2N)cc1 (stereo unspecified)	100.3	.	1.9	2.4
Cc1ccc(C(=O)OCC(=O)NCc2ccc3c(c2)OCO3)o1	95.6	.	7.4	0.4
C[C@@H]1CCCCO[C@@H](CN(C)S(=O)(=O)c2ccccc2)[C@@H](C)CN([C@H](C)CO)C(=O)c2cc(NS(=O)(=O)c3ccc(F)cc3)ccc2O1	89.3	.	.	.
CCOC(=O)c1c(NC(=O)c2ccccc2C(=O)O)sc2c1CCCC2	68.0*	6.3	7.4	2.4
O=C(COC(=O)Cc1ccc(Br)cc1)Nc1ccc(Cl)cn1	.	.	-2.7	-0.7
COc1ccc(CCNC(=O)c2ccccc2)cc1	64.8*	-0.1	5.5	-0.8
COc1cc(CNCc2ccccc2)cc(Cl)c1OC	112.2	20.2	-1.6	3.3
CCn1cc(C(C)NC(=O)Nc2ccccc2C(=O)OC)c(C)n1 (stereo unspecified)	105.5	15.8	-0.7	0.1
SMILES	DSG3 Ab inh	AI-2 QS modul	VLA-4 inh	NTR1 ag
N=c1oc2ccc3ccccc3c2cc1C(N)=S	80.5*	50.2	-12.2	2.6
CC(C)C[C@H](N)c1nnc(S(=O)(=O)Cc2ccc(F)cc2)o1	.	-87.7*	16.7	5.0
O=C(COC(=O)c1ccc(F)c(S(=O)(=O)N2CCOCC2)c1)NCc1ccccc1	87.2	.	-1.3	0.6
O=C(Cc1noc2ccccc12)Nc1ccc(Cl)cc1	109.1	-84.3*	7.7	1.3
Cc1cc(C)nc(NC(=O)Nc2ccc3c(c2)OCO3)c1	80.5	18.7	-7.2	-0.5
COC(=O)c1ccc(N)cc1O	?	23.1	0.1	1.2
O=C(CN1c2cccc3cccc(c23)S1(=O)=O)Nc1ccc(F)c(F)c1F	123.5	.	-2.2	3.5
CCn1c(C)nc2cc(C(=O)NNC(=S)NC(=O)c3ccc(OC)cc3)ccc21	.	-85.4*	13.4	-0.4
COc1ccccc1NC(=O)Cn1nnc(-c2ccccc2NC(=O)c2cc3ccccc3oc2=O)n1	9.0*	11.2	-5.3	1.3
O=C(Cn1nnc(-c2ccccc2NC(=O)c2ccco2)n1)Nc1ccccc1	6.9*	3.2	0.7	24.7
O=C(NCc1ccc(Cl)cc1)c1cc([N+](=O)[O-])ccc1Cl	94.8	11.5	1.8	2.5
COc1ccc(NC(=O)N(C)C[C@@H]2OCc3cnnn3CCCC(=O)N([C@@H](C)CO)C[C@H]2C)c(OC)c1	98.2	.	.	.
Cc1ccc(NC(=O)C2CCCC2)cc1Cl	111.9	22.3	4.5	1.4
COC(=O)[C@H]1C[C@H](OC(=O)Nc2c(C)noc2C)[C@@]2(O)CN(S(=O)(=O)c3ccc(C)cc3)CC2[C@H]1C(=O)OC (stereo partly specified)	97.8	.	.	.
O=C(N/N=C/c1ccc([N+](=O)[O-])o1)c1ccc2c(c1)OCO2	106.3	-101.2*	0.0	0.8
CC(OC(=O)c1cc2sccc2n1C)C(=O)NCc1ccc2c(c1)OCO2 (stereo unspecified)	68.6*	20.1	-7.0	7.5
CCOc1ccc(NC(=O)c2cc(S(=O)(=O)N3CCCCC3)c[nH]2)cc1	80.3*	12.9	-27.1	-2.2
CCOC(=O)NNc1ccc2nonc2c1[N+](=O)[O-]	97.7	-91.9*	16.1	-1.3
CCN1CCN(C(=O)c2cc3cc(Cl)ccc3[nH]2)CC1	127.5	-76.8*	4.3	0.9
c1ccc(CC2=NCCN2)cc1	92.0	21.2	12.1	-0.4
COc1ccc(C(C)=O)c(OCC(=O)NCCC2=CCCCC2)c1	106.5	.	.	.
O=C(Cc1cccc2ccccc12)N/N=C/c1ccc2cccc(O)c2n1	58.7*	10.1	2.8	6.3
CCC(=O)N(C)/C=C1\Sc2ccccc2C1=O	108.2	5.2	2.5	-0.4
Cc1cc(N2CCOCC2)nc2ccc(NC(=S)N3CCN(c4ccccc4)CC3)cc12	1.0*	19.5	8.8	4.9
O=C(OCC(=O)N1CCc2ccccc21)[C@@H]1CC(O)CN1S(=O)(=O)c1ccccc1[N+](=O)[O-] (stereo partly specified)	.	.	-2.1	3.0
SMILES	DSG3 Ab inh	AI-2 QS modul	VLA-4 inh	NTR1 ag
COc1cc(/C=N/Nc2ccc(S(N)(=O)=O)cc2[N+](=O)[O-])cc(OC)c1O	82.8*	15.5	-2.5	3.4
COCCNC(=O)CN1C(=O)NC(c2ccccc2)(c2ccccc2)C1=O	91.4	-7.4	2.4	-1.1
O=C(COc1ccc([N+](=O)[O-])cc1)NNC(=S)NC(=O)c1ccc(Br)cc1	99.3	-127.3*	61.0*	3.2
O=C(NC(=S)NNC(=O)c1ccccc1O)c1cccc([N+](=O)[O-])c1	92.5	29.6	30.6	-0.2
CC1CCCCC1NC(=O)COC(=O)c1c2c(nc3ccccc13)/C(=C/c1ccco1)CC2 (stereo unspecified)	77.5*	42.5	-103.5	.
CSc1ccccc1OCc1cc(C(=O)NC(C)c2cnn(C)c2)no1 (stereo unspecified)	93.4	-32.7	-8.0	-0.6
COc1ccc(NC(=O)c2ccc(-c3ccccc3)cc2)cc1S(=O)(=O)N1CCOCC1	88.0*	8.6	-3.0	5.4
Clc1ccccc1Cn1nnc(-c2ccccc2)n1	102.3	-6.8	-0.4	2.2
O=[N+]([O-])c1cc2c(cc1Br)-c1ccccc1C2	105.6	.	.	.
Cc1ccc(SCC(=O)OCC(=O)Nc2ccc3[nH]c(=O)[nH]c3c2)cc1C	105.2	22.8	2.2	-0.2
